In all, about 33,000 sequences were measured (“E-score (-0.5 to 0.5)”: median about -0.036, highest 2% from about 0.37 on). Shown is part of a subset that was picked to be rich in the highest values.
These sequences were tested against T1, Yer064c (UniProt P40041) (assay: PBM E-score (8-mer binding enrichment) (E-score (-0.5 to 0.5)); higher = stronger / more preferred TF binding). Conditions: protein concentration: 200 nM; construct: GST-full length.
T1 sequence: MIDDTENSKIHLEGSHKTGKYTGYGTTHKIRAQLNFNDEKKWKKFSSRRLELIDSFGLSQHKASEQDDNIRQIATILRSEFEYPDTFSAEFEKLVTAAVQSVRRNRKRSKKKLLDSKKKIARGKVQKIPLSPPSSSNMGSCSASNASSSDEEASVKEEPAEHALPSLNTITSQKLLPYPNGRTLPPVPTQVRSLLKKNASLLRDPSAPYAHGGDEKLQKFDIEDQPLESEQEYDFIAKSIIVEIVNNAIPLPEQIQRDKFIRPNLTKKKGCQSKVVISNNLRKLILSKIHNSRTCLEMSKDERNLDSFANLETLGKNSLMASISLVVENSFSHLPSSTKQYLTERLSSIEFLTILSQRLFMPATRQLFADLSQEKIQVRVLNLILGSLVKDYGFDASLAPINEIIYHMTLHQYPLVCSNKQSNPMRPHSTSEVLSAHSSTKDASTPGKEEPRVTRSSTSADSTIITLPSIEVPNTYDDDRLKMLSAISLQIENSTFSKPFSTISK
Description: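 Universal 'all 10-mer' protein binding microarrays (Agilent AMADID 015681) probed with GST-tagged S. cerevisiae TFs (full-length or DBD) made by in vitro transcription/translation (PURExpress), about 100-200 nM. Bound TF was detected with fluorescent anti-GST. Each ungapped 8-mer (which stands for itself and its reverse complement) is scored by the PBM enrichment score (E-score), a modified Wilcoxon-Mann-Whitney statistic from -0.5 to +0.5, computed with the Universal PBM Analysis Suite. Scale: above 0.35 generally sequence-specific binding.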

Sequence | PBM E-score
ATCCGGAC | -0.228
GATTTGGA | 0.0961
GACTCGCA | 0.414
CTTTGAGA | 0.179
CGAATCCC | -0.125
GCAAAGCC | -0.263
CGAGACGA | -0.0652
AGTCATTA | 0.487
AATCATGC | 0.432
AACTGACA | -0.287
GTAAGTGA | 0.131
TCATATGA | 0.393
AAGAATCA | 0.392
AGTCTTTA | 0.341
AGAGTCAC | 0.485
TAAACCAA | -0.0214
AATCTTAT | 0.207
GGATCGTA | -0.118
GAATCATA | 0.464
CCTGACGC | -0.133
AGTCACCA | 0.469
CAAAAGAG | 0.0455

Sequence | PBM E-score
GCTTTCAA | 0.0808
CCGGGTAA | -0.0414
GTTGACAA | -0.00857
ATAGGTCC | -0.0251
AGAGAGTG | -0.104
AGACATAT | 0.137
CTTTAACA | -0.0802
ACGATTAC | 0.185
AATAGTCT | 0.297
ACTCAAGG | 0.29
GACTCCTA | 0.443
ACACATCG | 0.158
GTCCATAA | -0.161
CTAGTCAA | 0.383
CTGGATTC | 0.00174
AGCAGGTA | -0.131
GGTCATAA | 0.081
CATCATCG | 0.125
CGAGCAGA | -0.0955
GGGAGTCA | 0.477
TAGTCGGA | 0.288
AAGTCAGT | 0.362

Sequence | PBM E-score
AAAGACTC | 0.409
AACTGGTA | -0.259
ACCCCAAT | -0.114
AGTCGTAC | 0.399
CTGACCAG | -0.0138
ATAGGGGC | -0.262
AGTGAGTA | 0.355
ACAGTCGT | 0.198
AATGGGCT | -0.041
GCGATAAC | -0.135
AACTTTGG | -0.0438
ATTTGAGG | -0.0184
CGCAGTCA | 0.422
CCGTCCCG | -0.193
GACGGCCC | -0.375
GATCATTA | 0.128
GGCACCCC | -0.215
GTTCCAAA | -0.00663
AATCAGTG | 0.239
CGAAGGAC | 0.079
AGTCTTAA | 0.387
TGACTGAA | 0.432

Sequence | PBM E-score
AGGGTACT | -0.144
CTTAATAA | 0.136
AGTCAAAG | 0.406
CCGCACCA | 0.017
AGCGTCCG | -0.131
CCAGAGTA | -0.0992
GAACTAAC | -0.0243
ACTAATCC | 0.208
CTTGCCAC | 0.0476
GGTCTTCA | -0.144
ACAGAGTG | 0.0565
ACACGACA | 0.106
AAGGACGA | -0.0247
AATAGTCG | 0.346
CCTCATAG | -0.00122
GTACTCAA | 0.314
ACTACTAA | 0.25
CAGACACG | -0.14
CGTGACAA | -0.253
GGAGTCGA | 0.212

Reference: the supplement of paper PMC3334620
